Experimental data from PubChem BioAssay (EPA / NIEHS).
Inconclusive results are not listed. Active and inactive are the calls of the source. How the source made its calls: active means hit-call score of the fitted dose curve at least 0.9, where 1 is the maximum; inconclusive means response in the unintended direction; inactive means score below 0.9.

Assay: ACEA_AR_agonist_AUC_viability: ACEA Biosciences xCELLigence Real-Time Cell Analysis on Androgen Receptor Agonism for Viability (AID 2283775)
Protocol: ACEA_AR_agonist is a cell-based, single-readout assay that uses 22Rv1, a human prostate cancer cell line, with measurements taken at 80 hours after chemical dosing in a 384-well plate, although TO5 and TO6 (mc0.srcf) used a 96-well plate. Differences in plate size can be ignored given data normalization.ACEA_AR_80hr is one of two assay component(s) measured or calculated from the ACEA_AR assay. It is designed to make measurements of real-time cell-growth kinetics, a form of growth reporter, as detected with electrical impedance signals by Real-Time Cell Electrode Sensor (RT-CES) technology.Data from the assay component ACEA_AR_AUC_viability was analyzed in the positive analysis fitting direction relative to DMSO as the negative control and baseline of activity. Using a type of growth reporter, loss-of-signal activity can be used to understand changes in the viability. Furthermore, this assay endpoint can be referred to as a secondary readout, because this assay has produced multiple assay endpoints where this one serves a viability function. To generalize the intended target to other relatable targets, this assay endpoint is annotated to the cell cycle intended target family, where the subfamily is cytotoxicity.
The xCELLigence system Multi-E-Plate stations were used to measure the time-dependent response to chemicals. Each compound was tested in an eight-point, 1:4 serial dilution series starting at a maximum final concentration of 100 uM. A maximum starting concentration of 0.5% DMSO was present in the 100 uM chemical samples and was diluted along with the test article dilution series. The screen was performed in biological duplicate using two separate, 96-well, E-Plates 96 for each dilution series (n = 2). Positive controls (MG132 and testosterone) and a negative control (assay media) were tested in quadruplicate on each testing plate. Then, 0.5% and 0.125% DMSO were tested in duplicates in each plate to serve as solvent controls for the 2 highest concentrations of testing compounds: 100 uM and 25 uM. Reference compounds were tested with 8 concentrations with 1:5 serial dilutions. All screening was carried out by ACEA Biosciences, Inc. (San Diego, CA). 22Rv1 cells purchased from ATCC were maintained in media supplemented with 10% fetal bovine serum (FBS). Before screening, 22Rv1 cells were preconditioned in assay medium. Cells were then detached and seeded in E-Plates 96 in assay medium. After overnight monitoring of growth once every hour, compounds were added to […] cells and remained in the medium until the end of the experiment. Cellular responses were then recorded once every 5 min for the first 5 h, and once every hour for an additional 100 h.

Question: Which outcome does the source give for [Na+] here?
Answer: inactive

Question: With O=C(O)c1ccccc1O as the compound, how does the outcome read?
Answer: inactive

Question: Which outcome does the source give for NC(=O)c1cccnc1 here?
Answer: inactive

Question: With CC(C)(C)C1CCC(O)CC1 (stereo not given) as the compound, how does the outcome read?
Answer: inactive

Question: With O=c1cc(-c2ccc(O)cc2)oc2cc(O)cc(O)c12 as the compound, how does the AC50 read?
Answer: 12.7 µM (active)

Question: Which outcome does the source give for CC(=O)OC(C)(C)C1CC=C(C)CC1 (stereo not given) here?
Answer: inactive

Question: Which outcome does the source give for CC1=CCC(C(C)(C)O)CC1 (stereo not given) here?
Answer: inactive

Question: With CCCC(O)C(CC)CO (stereo not given) as the compound, how does the outcome read?
Answer: inactive

Question: Which AC50 does the source give for CC/C(=C(\c1ccccc1)c1ccc(OCCN(C)C)cc1)c1ccccc1 here?
Answer: 10.4 µM (active)

Question: With CCCCCC1CCC(=O)O1 (stereo not given) as the compound, how does the outcome read?
Answer: inactive

Question: Which outcome does the source give for NC(N)=S here?
Answer: inactive

Question: For CCCc1ccc(O)cc1, which outcome is on record?
Answer: inactive

Question: For C#C[C@]1(O)CC[C@H]2[C@@H]3CCc4cc(O)ccc4[C@H]3CC[C@@]21C, which outcome is on record?
Answer: inactive

Question: Which outcome does the source give for FC(F)(F)c1ccc(Cl)c(Cl)c1 here?
Answer: inactive

Question: With NCCN1CCNCC1 as the compound, how does the outcome read?
Answer: inactive

Question: With COc1cc(OC)c2ccc(=O)oc2c1 as the compound, how does the AC50 read?
Answer: 0.94 µM (active)

Question: Which outcome does the source give for CC(=O)C1=C(C)[C@@H]2C[C@@]3(C1)[C@H](C)CC[C@H]3C2(C)C here?
Answer: inactive

Question: With CCCCCCCCOC(=O)c1ccc(O)cc1 as the compound, how does the outcome read?
Answer: inactive

Question: With CCCCC(CC)COCCO (stereo not given) as the compound, how does the outcome read?
Answer: inactive

Question: Which outcome does the source give for CC1=CCC(=C(C)C)CC1 here?
Answer: inactive

Question: For CC(=O)c1ccc2ccccc2c1, which outcome is on record?
Answer: inactive

Question: With CCCCCCCCCCO[C@@H]1O[C@H](CO)[C@@H](O)[C@H](O)[C@H]1O as the compound, how does the outcome read?
Answer: inactive

Question: For C1=COCCC1, which outcome is on record?
Answer: inactive

Question: Which outcome does the source give for CCNC(=S)NCC here?
Answer: inactive

Question: For C=CCCCCCCCCC(=O)OCC, which outcome is on record?
Answer: inactive

Question: With CCCCCCCCCCOC(=O)c1ccccc1C(=O)OCCCCCCCC as the compound, how does the outcome read?
Answer: inactive

Question: With c1ccc(Cc2ccccc2)cc1 as the compound, how does the outcome read?
Answer: inactive

Question: For COC(=O)C(C)Oc1ccc(Oc2ncc(C(F)(F)F)cc2Cl)cc1 (stereo not given), which outcome is on record?
Answer: inactive

Question: For CCC(C)COC(=O)CC(C)C (stereo not given), which outcome is on record?
Answer: inactive

Question: With CCCCCCCCCO as the compound, how does the outcome read?
Answer: inactive

Question: Which outcome does the source give for CCCCOCCOCCO here?
Answer: inactive

Question: For CCC(C)C1CCCCC1=O (stereo not given), which outcome is on record?
Answer: inactive

Question: For CCO[Si](CC)(OCC)OCC, which outcome is on record?
Answer: inactive

Question: Which outcome does the source give for CN(C)C here?
Answer: inactive

Question: Which outcome does the source give for CNC(=C[N+](=O)[O-])NCCSCc1ccc(CN(C)C)o1 here?
Answer: inactive

Question: For CC(=O)OC(C)(C)C, which outcome is on record?
Answer: inactive

Question: Which outcome does the source give for CC(CCO)CC(C)(C)C (stereo not given) here?
Answer: inactive

Question: With CC(C)(CO)CO as the compound, how does the outcome read?
Answer: inactive

Question: Which outcome does the source give for CCCCOCCOCCOCCO here?
Answer: inactive

Question: With OCC=Cc1ccccc1 as the compound, how does the outcome read?
Answer: inactive
